Here are results for 26 compounds from ChEMBL document CHEMBL5308504, “Tm Shift (DSF) assay results for EUbOPEN Chemogenomics Library” (2023).

What all share (details): Compound concentration 20.0 uM, Protein concentration 2.0 uM, Result type QC Liability
The target of experiment [1] is Tyrosine-protein kinase ABL1 (Homo sapiens) (UniProt P00519).
The target in experiment [2] is Cyclin-dependent kinase 2 (Homo sapiens) (UniProt P24941).
For experiment [3], the target named is Casein kinase I isoform delta (Homo sapiens) (UniProt P48730).
The target in experiment [4] is Glycogen synthase kinase-3 beta (Homo sapiens) (UniProt P49841).
The target in experiment [5] is Mitogen-activated protein kinase 1 (Homo sapiens) (UniProt P28482).
For experiment [6], the target named is T1, Aurora kinase A (Homo sapiens) (UniProt O14965).
T1 sequence (whole entry): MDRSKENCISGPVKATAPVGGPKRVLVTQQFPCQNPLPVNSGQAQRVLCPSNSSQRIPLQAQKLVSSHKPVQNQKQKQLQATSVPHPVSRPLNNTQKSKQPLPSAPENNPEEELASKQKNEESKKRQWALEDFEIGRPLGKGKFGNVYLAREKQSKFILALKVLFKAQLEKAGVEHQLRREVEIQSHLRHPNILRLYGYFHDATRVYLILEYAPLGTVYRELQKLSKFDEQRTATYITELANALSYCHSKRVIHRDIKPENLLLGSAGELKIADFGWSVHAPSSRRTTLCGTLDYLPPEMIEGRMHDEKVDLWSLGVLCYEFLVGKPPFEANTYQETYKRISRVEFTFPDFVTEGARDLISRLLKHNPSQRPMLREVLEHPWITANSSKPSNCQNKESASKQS

What is called ΔTm is the shift of the melting midpoint relative to a reference.

Chain of Tyrosine-protein kinase ABL1 (Homo sapiens) (P00519 whole entry): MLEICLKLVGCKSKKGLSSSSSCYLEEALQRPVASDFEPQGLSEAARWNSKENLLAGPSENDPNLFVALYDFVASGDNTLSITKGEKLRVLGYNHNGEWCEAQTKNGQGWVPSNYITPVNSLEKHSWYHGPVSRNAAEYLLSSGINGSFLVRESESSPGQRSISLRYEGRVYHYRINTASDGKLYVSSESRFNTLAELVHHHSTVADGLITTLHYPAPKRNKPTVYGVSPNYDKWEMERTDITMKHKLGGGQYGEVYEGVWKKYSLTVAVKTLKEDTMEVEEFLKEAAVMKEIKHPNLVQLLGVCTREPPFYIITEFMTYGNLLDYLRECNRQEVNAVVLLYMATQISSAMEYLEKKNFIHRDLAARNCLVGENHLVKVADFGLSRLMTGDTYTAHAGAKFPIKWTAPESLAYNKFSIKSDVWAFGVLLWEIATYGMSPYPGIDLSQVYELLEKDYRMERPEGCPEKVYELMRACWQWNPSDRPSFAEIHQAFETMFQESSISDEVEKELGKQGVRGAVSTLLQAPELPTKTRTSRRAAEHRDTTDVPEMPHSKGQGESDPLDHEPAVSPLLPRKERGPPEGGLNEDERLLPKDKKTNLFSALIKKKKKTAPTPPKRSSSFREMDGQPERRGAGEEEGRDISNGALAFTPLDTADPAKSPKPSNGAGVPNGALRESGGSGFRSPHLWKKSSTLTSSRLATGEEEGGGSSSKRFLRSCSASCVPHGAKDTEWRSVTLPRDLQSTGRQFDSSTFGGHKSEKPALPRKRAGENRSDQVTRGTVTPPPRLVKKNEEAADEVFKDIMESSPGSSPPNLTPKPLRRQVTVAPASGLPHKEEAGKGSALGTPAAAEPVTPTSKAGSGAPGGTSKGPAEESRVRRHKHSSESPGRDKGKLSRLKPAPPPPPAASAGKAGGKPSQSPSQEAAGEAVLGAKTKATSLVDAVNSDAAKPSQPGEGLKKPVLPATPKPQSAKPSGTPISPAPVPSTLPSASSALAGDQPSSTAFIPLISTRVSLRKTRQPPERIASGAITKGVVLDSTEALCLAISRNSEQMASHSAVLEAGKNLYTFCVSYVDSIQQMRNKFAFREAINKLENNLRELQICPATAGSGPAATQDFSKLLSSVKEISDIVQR
Chain of Glycogen synthase kinase-3 beta (Homo sapiens) (P49841 whole entry, looked up): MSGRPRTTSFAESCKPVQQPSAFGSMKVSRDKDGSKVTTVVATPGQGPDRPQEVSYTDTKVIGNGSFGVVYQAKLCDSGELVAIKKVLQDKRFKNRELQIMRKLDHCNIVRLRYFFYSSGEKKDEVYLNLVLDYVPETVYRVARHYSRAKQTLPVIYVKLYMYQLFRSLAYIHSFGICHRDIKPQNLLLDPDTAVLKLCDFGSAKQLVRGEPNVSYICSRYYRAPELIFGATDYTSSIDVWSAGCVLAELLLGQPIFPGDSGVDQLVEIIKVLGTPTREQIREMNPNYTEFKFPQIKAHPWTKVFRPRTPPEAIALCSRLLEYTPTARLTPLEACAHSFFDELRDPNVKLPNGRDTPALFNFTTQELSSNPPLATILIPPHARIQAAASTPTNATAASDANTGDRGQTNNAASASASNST
Chain of Mitogen-activated protein kinase 1 (Homo sapiens) (P28482 whole entry): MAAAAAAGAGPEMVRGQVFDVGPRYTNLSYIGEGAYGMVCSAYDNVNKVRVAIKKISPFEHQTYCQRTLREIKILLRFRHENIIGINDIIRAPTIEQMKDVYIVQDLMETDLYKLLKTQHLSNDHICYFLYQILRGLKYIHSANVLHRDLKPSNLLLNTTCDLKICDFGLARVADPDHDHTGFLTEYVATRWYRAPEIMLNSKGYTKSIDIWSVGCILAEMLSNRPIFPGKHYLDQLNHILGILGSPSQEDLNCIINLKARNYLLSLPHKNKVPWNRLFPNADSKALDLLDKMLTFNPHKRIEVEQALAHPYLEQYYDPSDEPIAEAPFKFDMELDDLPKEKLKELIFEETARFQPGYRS
Chain of Casein kinase I isoform delta (Homo sapiens) (P48730 whole entry, looked up, canonical isoform): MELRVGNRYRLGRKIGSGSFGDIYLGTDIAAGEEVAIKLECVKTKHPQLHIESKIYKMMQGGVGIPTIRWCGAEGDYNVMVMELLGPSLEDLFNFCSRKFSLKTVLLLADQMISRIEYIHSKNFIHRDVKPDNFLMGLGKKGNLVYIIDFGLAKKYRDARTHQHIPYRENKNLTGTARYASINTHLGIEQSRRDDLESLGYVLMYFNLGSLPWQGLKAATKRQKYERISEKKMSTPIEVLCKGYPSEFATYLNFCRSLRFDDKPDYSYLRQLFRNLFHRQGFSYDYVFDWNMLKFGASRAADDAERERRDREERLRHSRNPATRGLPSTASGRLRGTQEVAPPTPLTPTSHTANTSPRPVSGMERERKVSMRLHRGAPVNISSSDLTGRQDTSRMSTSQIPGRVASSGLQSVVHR

As to `CC(=O)c1c(C)c2cnc(Nc3ccn(C)n3)nc2n(C2CCCC2)c1=O`, the ΔTm was -0.44 °C in experiment [1]; -0.29 °C in experiment [2]; -0.59 °C in experiment [3]; 2.32 °C in experiment [4]; 0.48 °C in experiment [5]; 0.47 °C in experiment [6].

For `CCc1nc(-c2cccc(C)c2)c(-c2ccnc(NC(=O)c3ccccc3)c2)s1`, the ΔTm in experiment [1] was 1.26 °C; in experiment [2] it was -1.36 °C; in experiment [3] it was 4.93 °C; in experiment [4], -1.07 °C; in experiment [5] it was -0.25 °C; in experiment [6] it was -1.25 °C.

`COc1cc(C)c(S(=O)(=O)N(C)CCC(=O)N[C@H]2CC[C@@H](N3CCC4CN(C)CC4C3)CC2)c(C)c1` (stereo partly specified): the ΔTm in experiment [1] is 0.38 °C; in experiment [2], -0.04 °C; in experiment [3], 0.64 °C; in experiment [4], 0.15 °C; in experiment [5], 0.83 °C; in experiment [6] it was -0.36 °C.

Regarding `Cn1cc(C(=O)O)c2ccc(N3CCC(OCc4c(-c5c(Cl)cccc5Cl)noc4C4CC4)CC3)cc21`, the ΔTm in experiment [1] is 0.5 °C; in experiment [2], 0.93 °C; in experiment [3], 1.17 °C; in experiment [4], 0.23 °C; in experiment [5], 0.52 °C; in experiment [6] it was -1.5 °C.

Take `Cc1ccc(NS(=O)(=O)c2ccc3c(c2)C2C=CCC2C(c2ccc(C(=O)O)cc2)N3)cc1C` (stereo unspecified): the ΔTm was -0.61 °C in experiment [1]; 1.5 °C in experiment [2]; 0.36 °C in experiment [3]; -1.27 °C in experiment [4]; -3.84 °C in experiment [5]; -2.29 °C in experiment [6].

Regarding `CN1CC(=O)N(C)c2cnc(Nc3ccc(NC(=O)Nc4cccc(C(=O)O)c4)cc3)nc21`, the ΔTm in experiment [1] is 0.56 °C; in experiment [2] it was -0.17 °C; in experiment [3], 0.58 °C; in experiment [4], 1.43 °C; in experiment [5], 0.43 °C; in experiment [6], 2 °C.

On to `CN1CCN(C(=O)c2ccc3cc2OCCOCCNc2ccn4ncc-3c4n2)CC1`, for which the ΔTm worked out at 1.92 °C in experiment [1]; 0.81 °C in experiment [2]; 0.3 °C in experiment [3]; 0 °C in experiment [4]; 0.5 °C in experiment [5]; 3.85 °C in experiment [6].

Regarding `CNS(=O)(=O)c1ccc(N(C)C)c(Nc2ncnc3cc(OC)c(OC)cc23)c1`, the ΔTm in experiment [1] is 3.42 °C; in experiment [2], -0.02 °C; in experiment [3], 0.23 °C; in experiment [4], -0.61 °C; in experiment [5] it was 0.24 °C; in experiment [6], -1.08 °C.

Regarding `Clc1ccccc1C(c1ccccc1)(c1ccccc1)n1ccnc1`, the ΔTm was -1.2 °C in experiment [1]; -1.88 °C in experiment [2]; -0.72 °C in experiment [3]; -2.38 °C in experiment [4]; -0.79 °C in experiment [5]; -2.33 °C in experiment [6].

For the compound `CC(C)N(CCCCOCC(=O)O)c1cnc(-c2ccccc2)c(-c2ccccc2)n1`, the ΔTm is 0.75 °C in experiment [1]; -0.83 °C in experiment [2]; 0.48 °C in experiment [3]; 0.74 °C in experiment [4]; -0.32 °C in experiment [5]; -1.44 °C in experiment [6].

`Cc1[nH]nc(C(F)(F)F)c1Cc1sc2c(c1C(=O)N1C[C@](C)(O)CO1)c(=O)n(C)c(=O)n2C(C)C`: the ΔTm in experiment [1] was 0.24 °C; in experiment [2] it was 0.67 °C; in experiment [3], -0.27 °C; in experiment [4], 0.32 °C; in experiment [5], 0.23 °C; in experiment [6] it was -0.32 °C.

Consider `CN(C)CC#Cc1ccc2[nH]c3c(c2c1)-c1nc(N)ncc1CCC3`, for which the ΔTm in experiment [1] was 0.75 °C; in experiment [2] it was -0.08 °C; in experiment [3], 3.05 °C; in experiment [4], 0.06 °C; in experiment [5], 0.46 °C; in experiment [6], 1.23 °C.

For `COc1cc2ncnc(Nc3ccc4c(cnn4Cc4ccccc4)c3)c2cc1OC`, the ΔTm is -2.25 °C in experiment [1]; -2.73 °C in experiment [2]; 0.02 °C in experiment [3]; -2.74 °C in experiment [4]; -0.38 °C in experiment [5]; 0.63 °C in experiment [6].

Regarding `Cn1nc(C(=O)NCc2ccc(C(=O)O)cc2)cc1-c1ccc2[nH]ccc2c1`, the ΔTm was 0.76 °C in experiment [1]; 0.58 °C in experiment [2]; 0.39 °C in experiment [3]; -0.55 °C in experiment [4]; 0.47 °C in experiment [5]; 0.09 °C in experiment [6].

`C[C@@H]1CN(CC(=O)N2CC(C)(C)c3nc(CO)c(Cc4ccc(F)cc4)cc32)[C@@H](CN2CCOC[C@H]2C)CN1`: the ΔTm is 0.35 °C in experiment [1]; 0.82 °C in experiment [2]; -0.16 °C in experiment [3]; -0.02 °C in experiment [4]; 0.01 °C in experiment [5]; -0.39 °C in experiment [6].

`C=CC(=O)Nc1cccc(C(=O)Nc2ccc(Nc3cc(-c4c(-c5ccc(F)cc5)nc(SC)n4C)ccn3)cc2)c1`: the ΔTm is 2.33 °C in experiment [1]; -0.01 °C in experiment [2]; 3.17 °C in experiment [3]; -0.32 °C in experiment [4]; 0.35 °C in experiment [5]; 1.08 °C in experiment [6].

Turning to `CC(C)(O)c1cn(-c2ccc(-c3cccc(S(C)(=O)=O)c3)cc2)c(C(C)(C)c2ccccc2Cl)n1`, the ΔTm in experiment [1] is -1.7 °C; in experiment [2], 0.08 °C; in experiment [3], -0.27 °C; in experiment [4], -0.99 °C; in experiment [5] it was 0.15 °C; in experiment [6], -3.66 °C.

Turning to `CCN(C)S(=O)(=O)Nc1cccc(-c2ccc3c(NC(=O)C4CC4)n[nH]c3c2)c1`, the ΔTm in experiment [1] stood at 4.16 °C; in experiment [2], 3.52 °C; in experiment [3], 0.06 °C; in experiment [4] it was 3.82 °C; in experiment [5] it was 0.42 °C; in experiment [6], 4.06 °C.

Turning to `O=C(O)Cc1cc(I)c(Oc2ccc(O)c(I)c2)c(I)c1`, the ΔTm in experiment [1] is -0.37 °C; in experiment [2], 0.49 °C; in experiment [3], 0.22 °C; in experiment [4], -0.68 °C; in experiment [5] it was -1.09 °C; in experiment [6] it was 3.86 °C.

In the case of `CCc1cc2c(cc1N1CCC(N3CCOCC3)CC1)C(C)(C)c1[nH]c3cc(C#N)ccc3c1C2=O`, the ΔTm is 0.88 °C in experiment [1]; 1.02 °C in experiment [2]; 0.16 °C in experiment [3]; 0.18 °C in experiment [4]; 0.1 °C in experiment [5]; -0.02 °C in experiment [6].

As to `CC[C@@H](CO)Nc1nc(Nc2cccc(NC(=O)C(C)(C)C)c2)ncc1F`, the ΔTm turned out to be 1.74 °C in experiment [1]; 1.9 °C in experiment [2]; 0.38 °C in experiment [3]; 3.34 °C in experiment [4]; 0.54 °C in experiment [5]; 9.07 °C in experiment [6].

As to `CC[C@@H](C(=O)OC)n1c(=O)c2ccccc2n(Cc2cn(C)c3cccc(C)c23)c1=O`, the ΔTm in experiment [1] is -0.76 °C; in experiment [2] it was 0.06 °C; in experiment [3] it was 0.32 °C; in experiment [4], -0.47 °C; in experiment [5], 0.23 °C; in experiment [6], -0.05 °C.

Take `N#Cc1cccc(-c2c[nH]c3ncnc(N4CCOCC4)c23)c1`: the ΔTm was determined as 1.39 °C in experiment [1]; 1.88 °C in experiment [2]; 0.56 °C in experiment [3]; 4.32 °C in experiment [4]; 0.64 °C in experiment [5]; 4.35 °C in experiment [6].

With `CN(C(=O)c1cnn2cccnc12)c1cc2c(cc1N1CCOCC1)C(=O)N(C[C@@H](F)C(C)(C)O)C2`, the ΔTm in experiment [1] is 0.37 °C; in experiment [2], -0.41 °C; in experiment [3], -0.06 °C; in experiment [4] it was -0.42 °C; in experiment [5], 0.49 °C; in experiment [6], -0.66 °C.

For the compound `CN(C)C/C=C/C(=O)Nc1ccc(C(=O)Nc2cccc(Nc3ncc(Cl)c(-c4c[nH]c5ccccc45)n3)c2)cc1`, the ΔTm in experiment [1] is 6.42 °C; in experiment [2] it was 7.89 °C; in experiment [3], -0.47 °C; in experiment [4], 12.9 °C; in experiment [5], -1.25 °C; in experiment [6] it was 10.2 °C.

As to `CN(C)[C@H]1CCN(c2cc(C(F)(F)F)c(C#N)c(Nc3cccc(CCC(=O)O)c3)n2)C1`, the ΔTm in experiment [1] is -0.06 °C; in experiment [2], 0.28 °C; in experiment [3] it was 0.14 °C; in experiment [4], 0.08 °C; in experiment [5], 0.58 °C; in experiment [6], 0.51 °C.
